The supplement of paper PMC7595190
Unmarked numbers belong to inactive results.

Test system: MV4-11
Assay: CellTox Green cytotoxicity fluorescence relative to DMSO vehicle (fold of vehicle RFU); higher = more cell death (loss of membrane integrity), active = 2 or more
Method: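 Paediatric AML cell lines (MV4-11, CMK, Kasumi-1; 4x10^4 cells/well, 96-well) treated with single compounds from the Selleckchem apoptosis library at 0.01, 0.1 and 1 µM. Cytotoxicity was read with CellTox Green (RFU, Ex 485/Em 520) at 24, 48 and 72 h and normalised to the 0.1% DMSO vehicle. Normalised RFU >= 2 was taken as a successful, cell-killing treatment.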

Cc1cc2c(C(C)C)c(O)c(O)c(C=O)c2c(O)c1-c1c(C)cc2c(C(C)C)c(O)c(O)c(C=O)c2c1O
CellTox Green cytotoxicity fluorescence (0.01 µM, 24 h): 0.979 | CellTox Green cytotoxicity fluorescence (0.01 µM, 48 h): 1 | CellTox Green cytotoxicity fluorescence (0.01 µM, 72 h): 1 | CellTox Green cytotoxicity fluorescence (0.1 µM, 24 h): 1 | CellTox Green cytotoxicity fluorescence (0.1 µM, 48 h): 1 | CellTox Green cytotoxicity fluorescence (0.1 µM, 72 h): 0.993 | CellTox Green cytotoxicity fluorescence (1 µM, 24 h): 0.973 | CellTox Green cytotoxicity fluorescence (1 µM, 48 h): 0.959 | CellTox Green cytotoxicity fluorescence (1 µM, 72 h): 1.02

COc1cc([C@@H]2c3cc4c(cc3[C@H](O)[C@H]3COC(=O)[C@@H]23)OCO4)cc(OC)c1OC [Picropodophyllin]
CellTox Green cytotoxicity fluorescence (0.01 µM, 24 h): 0.934 | CellTox Green cytotoxicity fluorescence (0.01 µM, 48 h): 0.932 | CellTox Green cytotoxicity fluorescence (0.01 µM, 72 h): 0.939 | CellTox Green cytotoxicity fluorescence (0.1 µM, 24 h): 0.922 | CellTox Green cytotoxicity fluorescence (0.1 µM, 48 h): 0.924 | CellTox Green cytotoxicity fluorescence (0.1 µM, 72 h): 0.931 | CellTox Green cytotoxicity fluorescence (1 µM, 24 h): 1.28 | CellTox Green cytotoxicity fluorescence (1 µM, 48 h): 2.6 (active) | CellTox Green cytotoxicity fluorescence (1 µM, 72 h): 3.18 (active)

CN[C@@H]1C[C@H]2O[C@@](C)([C@@H]1OC)n1c3ccccc3c3c4c(c5c6ccccc6n2c5c31)C(=O)NC4 [Staurosporine]
CellTox Green cytotoxicity fluorescence (0.01 µM, 24 h): 0.985 | CellTox Green cytotoxicity fluorescence (0.01 µM, 48 h): 1.41 | CellTox Green cytotoxicity fluorescence (0.01 µM, 72 h): 1.83 | CellTox Green cytotoxicity fluorescence (0.1 µM, 24 h): 1.01 | CellTox Green cytotoxicity fluorescence (0.1 µM, 48 h): 1.48 | CellTox Green cytotoxicity fluorescence (0.1 µM, 72 h): 1.96 | CellTox Green cytotoxicity fluorescence (1 µM, 24 h): 1.36 | CellTox Green cytotoxicity fluorescence (1 µM, 48 h): 2.34 (active) | CellTox Green cytotoxicity fluorescence (1 µM, 72 h): 2.42 (active)

COc1ccc2c(c1)/C(=C/c1cnc[nH]1)C(=O)N2
CellTox Green cytotoxicity fluorescence (0.01 µM, 24 h): 0.929 | CellTox Green cytotoxicity fluorescence (0.01 µM, 48 h): 0.92 | CellTox Green cytotoxicity fluorescence (0.01 µM, 72 h): 0.921 | CellTox Green cytotoxicity fluorescence (0.1 µM, 24 h): 0.92 | CellTox Green cytotoxicity fluorescence (0.1 µM, 48 h): 0.94 | CellTox Green cytotoxicity fluorescence (0.1 µM, 72 h): 0.941 | CellTox Green cytotoxicity fluorescence (1 µM, 24 h): 0.987 | CellTox Green cytotoxicity fluorescence (1 µM, 48 h): 1.03 | CellTox Green cytotoxicity fluorescence (1 µM, 72 h): 1.05

O=c1[nH]c2ccccc2n1C1CCN(Cc2ccc(-c3[nH]c4cc5ncnc5cc4nc3-c3ccccc3)cc2)CC1
CellTox Green cytotoxicity fluorescence (0.01 µM, 24 h): 1 | CellTox Green cytotoxicity fluorescence (0.01 µM, 48 h): 0.995 | CellTox Green cytotoxicity fluorescence (0.01 µM, 72 h): 0.956 | CellTox Green cytotoxicity fluorescence (0.1 µM, 24 h): 1 | CellTox Green cytotoxicity fluorescence (0.1 µM, 48 h): 0.999 | CellTox Green cytotoxicity fluorescence (0.1 µM, 72 h): 0.993 | CellTox Green cytotoxicity fluorescence (1 µM, 24 h): 1.04 | CellTox Green cytotoxicity fluorescence (1 µM, 48 h): 1.1 | CellTox Green cytotoxicity fluorescence (1 µM, 72 h): 1.21
